This note sets out measurements from PubChem BioAssay (NCATS).

Records with an inconclusive call do not appear. Entries that show only a call come without a potency. Calls of active or inactive are those of the source. The call rests on the fitted dose curve; in most records, active means well fitted inhibition curve with a large enough effect; inconclusive means small, poorly fitted or top-dose-only effect; inactive means no such curve, though single readings can be large or run the other way.

Assay [1] relates to Zika virus NS2B-NS3 protease (unlinked complex). Nature of the assay: Primary screen GU Rhodamine qHTS for Zika virus inhibitors: Unlinked NS2B-NS3 protease assay (AID 1347159). Further: nearly all actives have a fitted effect of over 60% in size. Further: potency means the concentration at half of the fitted maximal effect. An outline of the steps:
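Buffer 10 mM Tris-HCl pH 8.0, 0.01% Tween 20. Unlinked protease 25 nM; compound preincubation 15 min, RT, protected from light. Substrate Rhod110, 1.5 microM; ~15% conversion in 15 min.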

Assay [2] deals with Zika virus NS2B-NS3 protease (linked construct). Description: Primary screen NINDS Rhodamine qHTS for Zika virus inhibitors (AID 1347160). Further: nearly all actives have a fitted effect of over 55% in size. An outline of the steps:
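Aprotinin served as in-plate control. Conditions: 25 nM linked NS2B-NS3, pH 8.0 Tris buffer, titrated compounds, 15 min preincubation and 15 min reaction with 1.5 microM Rhod110 substrate at room temperature.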
(In qHTS, concentration-response curves come from the screen itself.)

In the case of `CC1(C)COC(=O)[C@@H]1O[C@@H]1O[C@H](CO)[C@@H](O)[C@H](O)[C@H]1O`, the Potency result in assay [1] and in assay [2] was “inactive” throughout.
On to `CC(C)=CCC[C@](C)(O[C@@H]1O[C@H](CO[C@@H]2OC[C@H](O)[C@H](O)[C@H]2O)[C@@H](O)[C@H](O)[C@H]1O)[C@H]1CC[C@]2(C)[C@@H]1[C@H](O)C[C@@H]1[C@@]3(C)CC[C@H](O[C@@H]4O[C@H](CO)[C@@H](O)[C@H](O)[C@H]4O[C@@H]4O[C@H](CO)[C@@H](O)[C@H](O)[C@H]4O)C(C)(C)[C@@H]3CC[C@]12C`, for which the Potency result in assay [1] and in assay [2] was “inactive” each time.
Turning to `COC(=O)C1=CO[C@@H](O[C@@H]2O[C@H](CO)[C@@H](O)[C@H](O)[C@H]2O)[C@@H]2C(CO)=CC[C@H]12`, the Potency result in assay [1] and in assay [2] was “inactive” in each case.
Take `CC1=CCC[C@@H]2[C@@](C)(CCc3ccoc3)[C@H](C(=O)O)CC[C@@]12C`: in assay [1], the Potency was 31.6 µM (active). Moreover, the Potency entry in assay [2] was “inactive”.
Taken in the same sequence, the figures for `O=C(/C=C/c1ccc(O)cc1)OC[C@H]1O[C@@H](O/C(=C\c2ccccc2)C(=O)O)[C@H](O)[C@@H](O)[C@@H]1O` were “inactive” and “inactive”.
`CC1(C)CC(NC(=O)C(=O)Nc2ccc(Cl)cc2)CC(C)(C)N1`: the Potency entry in assay [1] and in assay [2] was “inactive” throughout.
As to `CC1(C)OC(=O)CC(O)C2(C)C1CC(=O)C1(C)C2C(O)CC2(C)C(c3ccoc3)OC(=O)C3OC321` (stereo unspecified), the Potency result in assay [1] and in assay [2] was “inactive” throughout.
`COc1c2ccoc2nc2c(OC)c(O[C@@H]3O[C@@H](C)[C@H](O)[C@@H](O[C@@H]4O[C@H](CO)[C@@H](O)[C@H](O)[C@H]4O)[C@H]3OC(C)=O)ccc12`: the Potency entry in assay [1] and in assay [2] was “inactive” throughout.
